An excerpt weighted towards active compounds, which were near 0.93% of everything screened.
PKM2 act: PKM2 (human) enzyme activation; purified PKM2, Kinase-Glo ATP luminescence, activation; response scale: 0% is enzyme alone, no compound; 260,000 compounds, 0.34% hits; P14618; Potency, µM (series often up to 57.5 µM), for inactives: at the highest dose activation, hits mostly activators; active = well fitted activation curve with a large enough effect; inconclusive = small, poorly fitted or top-dose-only effect; inactive = no such curve, though single readings can be large or run the other way; note: potency is the fitted concentration of half-maximal effect; nearly all actives have a fitted effect of over 55% in size
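Purified hPK-M2 (>95% pure) converted ADP (0.1 mM final) to ATP with 0.5 mM PEP in 50 mM imidazole pH7.2, KCl, MgCl2, Tween 20, BSA; 1 h at room temperature. ATP detected by Kinase-Glo luminescence.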
CtBP-E1A inh: blocks the CtBP interaction with E1A; activity change, % (no concentration beside the values); 340,000 compounds, 0.49% hits; AlphaScreen GST-E1A/His-CtBP binding, 1536-well; hits give low values
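Protein mix (5X: 125 nM each GST-E1A, His-CtBP) was incubated with pinned compound 2 h at 37 deg C in dark, in 50 mM Tris pH 8.0 buffer with 300 mM NaCl. Glutathione donor and nickel acceptor beads followed; AlphaScreen signal read after 1 h.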
MBNL1 CUG block: blocks human MBNL1 binding to CUG repeat RNA | 280,000 compounds, 0.036% hits | TR-FRET MBNL1-His/biotin-(CUG)12 binding, 665/545 ratio | Potency, µM (doses to about 57.5 µM), without a hit: top-dose activity change, negative = inhibition, hits mostly inhibitors | Q9NR56; active = well fitted inhibition curve with a large enough effect in the signal ratio, with a control signal flat, not every such curve was filed as active; inconclusive = small, poorly fitted or top-dose-only effect, or effect the other way, or a change in a side signal; inactive = no such curve, though single readings can be large or run the other way; the % refers to the signal ratio; note: potency is the fitted concentration of half-maximal effect
Target sequence (Q9NR56 whole entry, looked up): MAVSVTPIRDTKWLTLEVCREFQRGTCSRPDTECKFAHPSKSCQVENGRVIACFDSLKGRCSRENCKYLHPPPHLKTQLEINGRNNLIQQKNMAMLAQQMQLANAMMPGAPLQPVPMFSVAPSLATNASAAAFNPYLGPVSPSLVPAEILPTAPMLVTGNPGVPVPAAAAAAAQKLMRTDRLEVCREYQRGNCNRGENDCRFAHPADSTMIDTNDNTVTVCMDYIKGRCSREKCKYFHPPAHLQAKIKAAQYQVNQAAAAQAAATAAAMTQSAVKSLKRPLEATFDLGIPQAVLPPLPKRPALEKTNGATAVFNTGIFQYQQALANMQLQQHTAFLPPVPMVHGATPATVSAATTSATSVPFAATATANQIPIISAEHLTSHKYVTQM
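Compounds (final 92 nM to 58 uM) are added to His-tagged MBNL1 and biotin-(CUG)12, then terbium anti-His antibody and streptavidin-XL665 (5 nM final). After 60 min at room temperature, the 665/545 nm ratio is read.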
Six1-Eya2 inh: inhibitors of human Six1/Eya2 interaction | 360,000 compounds, 0.56% hits | AlphaScreen GST-Six1/His-Eya2 binding, biochemical; hits give low values | activity change, % (test concentration not listed)
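GST-Six1 + His-Eya2 (5X stock: 250/500 nM); Tris pH 8.0, 300 mM NaCl, 0.05% BSA, 0.02% Tween 20; GSH donor/Ni acceptor beads; 1 h 37 °C dark; AlphaScreen readout.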
Numbers without * were called inactive; [ ] = remark or other dose. Cut-off read from the data, not from the text of the source, unless noted: active = activity change below about -65%; inconclusive = mostly about -30% to -63%; inactive = weaker than that. % is set by controls: 0 for no effect and ±100 for the full control effect.

Results for CCOC(=O)c1cc(CC)sc1N1C(=O)CC(Sc2ccccc2C(=O)O)C1=O (configuration not stated) ?
PKM2 act: 25µM*; CtBP-E1A inh: -7; MBNL1 CUG block: -1%; Six1-Eya2 inh: -3

What do the screens show for `CC(=O)c1cccc(Nc2nc(-c3sc(N)nc3C)cs2)c1`?
PKM2 act: -3%; CtBP-E1A inh: -77*; MBNL1 CUG block: 7%; Six1-Eya2 inh: inconclusive

How did COc1ccc(S(=O)(=O)N2CCN(C(=O)COc3ccccc3)CC2)cc1 do in these assays?
PKM2 act: 14µM*; MBNL1 CUG block: -1%; Six1-Eya2 inh: 7

How did COc1ccccc1NC(=O)COC(=O)Cn1c(C)csc1=O do in these assays?
CtBP-E1A inh: -19; Six1-Eya2 inh: 14

What do the screens show for `O=C(O)c1ccc2nc(-c3ccco3)c(-c3ccco3)nc2c1`?
PKM2 act: 1%; CtBP-E1A inh: -25; MBNL1 CUG block: inconclusive; Six1-Eya2 inh: inconclusive

What do the screens show for `CNc1cc(-c2cccc(OC)c2F)nc2ccnn12`?
CtBP-E1A inh: -5; Six1-Eya2 inh: 1

How did COc1ccc([C@H]2/C=C\CN(Cc3ccc(N(C)C)cc3)[C@@H](C)C(=O)N2Cc2ccc(F)cc2)cc1 do in these assays?
CtBP-E1A inh: -65*; Six1-Eya2 inh: inconclusive

Results for Cc1ccc(Nc2cc(C)nn2-c2nc(C)cc(=O)[nH]2)cc1 ?
PKM2 act: -7%; CtBP-E1A inh: -81*; MBNL1 CUG block: -5%; Six1-Eya2 inh: -82*

How did O=C(/C=C/c1c(C(=O)O)[nH]c2cc(Cl)cc(Cl)c12)Nc1ccccc1 do in these assays?
PKM2 act: -2%

Results for Oc1ccc(C=NNC(=S)Nc2ccccc2)nc1 ?
CtBP-E1A inh: -76*; Six1-Eya2 inh: -97*

Results for O=C(c1cc2ccccc2o1)N1CCN(Cc2nc3ccccc3s2)CC1 ?
CtBP-E1A inh: 3; Six1-Eya2 inh: -1

How did O=C(/C(=N\Nc1ccc([N+](=O)[O-])cc1)Sc1nnnn1-c1ccccc1)c1ccccc1 do in these assays?
PKM2 act: -4%; CtBP-E1A inh: inconclusive; Six1-Eya2 inh: inconclusive

Results for COc1ccc(/C=N/Nc2nncn2N)cc1Br ?
PKM2 act: -4%; CtBP-E1A inh: inconclusive; MBNL1 CUG block: inconclusive; Six1-Eya2 inh: -75*

Results for O=C(NC1CC1)C1=C[C@@H](c2csc3ccccc23)C[C@@H](OCCCCO)O1 ?
PKM2 act: 14µM*; CtBP-E1A inh: 2; MBNL1 CUG block: -3%; Six1-Eya2 inh: -3

Results for O=C(Nn1cnnc1)C(Sc1ccccc1)c1ccccc1 (configuration not stated) ?
PKM2 act: 19%; CtBP-E1A inh: 8; MBNL1 CUG block: 1%; Six1-Eya2 inh: 4

Results for C(=N\Nc1nc2ccccc2[nH]1)/c1ccccn1 ?
PKM2 act: -67%; MBNL1 CUG block: 9%; Six1-Eya2 inh: inconclusive

How did O=c1c(Cl)c(Cl)cnn1Cc1ccc(F)cc1 do in these assays?
PKM2 act: inconclusive; CtBP-E1A inh: 4; MBNL1 CUG block: 105%; Six1-Eya2 inh: 4

What do the screens show for `Cn1c(=O)c2cc(S(=O)(=O)Nc3cccc(F)c3)ccc2n(C)c1=O`?
PKM2 act: 5µM*; CtBP-E1A inh: -22; MBNL1 CUG block: -8%; Six1-Eya2 inh: inconclusive

What do the screens show for `O=C(O)c1cccc(Nc2nc(-c3cc4ccccc4oc3=O)cs2)c1`?
PKM2 act: 0%; CtBP-E1A inh: -79*; MBNL1 CUG block: inconclusive; Six1-Eya2 inh: -78*

Results for CC1(C(=O)Nc2cnc3ccccc3c2)CCN1Cc1ccccc1Cl (configuration not stated) ?
CtBP-E1A inh: -8; Six1-Eya2 inh: -6

How did Cc1c2cnn(CC(=O)Nc3c(F)c(F)cc(F)c3F)c(=O)c2c(C)n1Cc1ccccc1F do in these assays?
PKM2 act: 2%; CtBP-E1A inh: 6; MBNL1 CUG block: 2%; Six1-Eya2 inh: -19

How did O=[N+]([O-])c1cccc(/C=N/Nc2nc(NCc3ccccc3)nc(N3CCOCC3)n2)c1O do in these assays?
PKM2 act: -5%; CtBP-E1A inh: -67*; MBNL1 CUG block: -15%; Six1-Eya2 inh: -94*

What do the screens show for `O=c1oc2ccccc2cc1-c1csc(NN=C2CCCC2)n1`?
PKM2 act: 1%; CtBP-E1A inh: 22; Six1-Eya2 inh: 21

What do the screens show for `Oc1c(Cl)cc(Cl)cc1CNc1ccc(Br)cn1`?
PKM2 act: -4%; CtBP-E1A inh: -75*; MBNL1 CUG block: -1%; Six1-Eya2 inh: -70*

What do the screens show for `COc1cc2c(cc1OC)CN(S(=O)(=O)c1ccc3c(c1)OCCO3)CC2`?
PKM2 act: 8.9µM*; CtBP-E1A inh: -12; MBNL1 CUG block: -1%; Six1-Eya2 inh: -4

What do the screens show for `Cc1cc(C)n(CCC(=O)N/N=C/c2ccc(O)cc2O)n1`?
PKM2 act: 1%; CtBP-E1A inh: -69*; MBNL1 CUG block: 9%; Six1-Eya2 inh: -86*

How did COc1cccc(NC(=O)CSc2nc3n[nH]c(C)c3c(=N)n2-c2cccc(OC)c2)c1 do in these assays?
PKM2 act: 25µM*; CtBP-E1A inh: inconclusive; MBNL1 CUG block: -4%; Six1-Eya2 inh: inconclusive

How did COc1ccc(S(=O)(=O)N2CCN(C(=O)COc3ccc4c(C)cc(=O)oc4c3)CC2)cc1 do in these assays?
PKM2 act: 14µM*; CtBP-E1A inh: -16; MBNL1 CUG block: 5%; Six1-Eya2 inh: -20

What do the screens show for `Oc1ccc2ccccc2c1N=Nc1ccccc1F`?
PKM2 act: -2%; CtBP-E1A inh: inconclusive; MBNL1 CUG block: 3%; Six1-Eya2 inh: -88*

How did O=C(CCC(=O)Nc1ccc(F)cc1)N/N=C/c1ccc(O)cc1O do in these assays?
PKM2 act: -3%; CtBP-E1A inh: inconclusive; MBNL1 CUG block: 18%; Six1-Eya2 inh: inconclusive

How did CNc1nc(NCc2ccc(C)cc2C)c2sccc2n1 do in these assays?
CtBP-E1A inh: -26; Six1-Eya2 inh: 7

Results for O=C(O)c1cc2ccccc2cn1 ?
CtBP-E1A inh: -84*; Six1-Eya2 inh: -80*

What do the screens show for `Cc1cc(NC(=O)CSc2nc3c(cc2C#N)CCCC3)no1`?
PKM2 act: inconclusive; CtBP-E1A inh: -7; MBNL1 CUG block: 18%; Six1-Eya2 inh: -5

What do the screens show for `Oc1ccccc1N=N/C(=N/Nc1ccccc1O)c1ccccc1`?
CtBP-E1A inh: -1; Six1-Eya2 inh: -2

What do the screens show for `O=C(c1ccccc1)N1N=C(c2ccccc2)CC1c1ccccc1O` (configuration not stated)?
PKM2 act: 0%; CtBP-E1A inh: 4; MBNL1 CUG block: -6%; Six1-Eya2 inh: -18

Source: PubChem BioAssay
